# This is a sample that favours compounds with a hit; in the whole collection about 4.8% have one here.
# DAX1 inh-1: inhibits human nuclear receptor DAX1; P51843; HEK293 Gal4-DAX1 luciferase reporter, luminescence; inhibition, % at 6.75 µM; 340,000 compounds, 0.99% hits;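 active means inhibition above the mean over all tested compounds plus 3 SD, cut at about 4.2% in these data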;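 further: 0% = DAX1-transfected cells with DMSO and 100% = empty-vector control cells with DMSO; inhibition shows as a rise in luminescence from relieved DAX1 repression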
# Target sequence (P51843 207-470 limits assumed): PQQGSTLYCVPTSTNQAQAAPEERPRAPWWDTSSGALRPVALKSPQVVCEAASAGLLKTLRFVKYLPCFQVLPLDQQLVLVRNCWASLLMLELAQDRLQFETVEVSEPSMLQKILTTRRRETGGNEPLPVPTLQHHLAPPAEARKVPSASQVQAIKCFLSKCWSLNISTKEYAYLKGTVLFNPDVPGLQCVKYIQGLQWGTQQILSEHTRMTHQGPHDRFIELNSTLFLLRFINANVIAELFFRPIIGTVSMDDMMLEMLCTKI
# ssDAF12 agonist: activators of S. stercoralis DAF-12 nuclear receptor; HEK293 ssDAF-12/GRIP1 lit1-tk-luc reporter, luminescence; % of 3 µM dafachronic acid response; activation, % at 6.8 µM; 370,000 compounds, 1% hits;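 active means activation above the mean over all tested compounds plus 3 SD, cut at about 0.9% in these data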;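 further: 0% = DMSO-only wells and 100% = 3 µM delta7-dafachronic acid wells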
# hcDAF12 agonist: H. contortus DAF-12 activation, primary screen. activation, % at 6.8 µM. HEK293 hcDAF-12 lit1-tk-luc reporter, luminescence; 0% DMSO, 100% Δ7-dafachronic acid. 370,000 compounds, 1.4% hits. AID 652067;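 active means activation above the mean of all tested compounds plus 3 SD, cut at about 5.5% in these data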;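 further: 100% = response to 3 µM Δ7-dafachronic acid high control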
# hgDAF12 agonist: activates the H. glycines DAF-12 receptor ligand-binding domain; HEK293 GAL4-hgDAF12 UAS-luciferase reporter, agonist luminescence; normalized to butyrate control; activation, % at 6.8 µM; 370,000 compounds, 1.8% hits; AID 687014;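 active means activation above a cutoff set at the mean of all screened compounds plus 3 SD, cut at about 10% in these data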;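 further: 0% = DMSO wells and 100% = sodium butyrate wells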
# DAX1 inh-2: blocks DAX1 repression of SF-1 activated StAR promoter; HEK293T StAR-luciferase reporter, SF-1/DAX-1 repression relief; inhibition, % at 6.8 µM; 370,000 compounds, 1.1% hits; AID 652010;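 active means inhibition above the mean over all tested compounds plus 3 SD, cut at about 3.6% in these data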;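 further: 0% = DAX-1 cells with DMSO and 100% = cells lacking DAX-1 with DMSO; higher inhibition means more luminescence from relief of DAX-1 repression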
# Rev-erbA mod: modulates human Rev-erb alpha binding to DNA; activity, % at 10 µM; Rev-erbα–FITC-DNA binding, fluorescence polarization, 90 min; 370,000 compounds, 0.79% hits;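 active means activity above about 14%, limit read from the data; passing the limit was not always enough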;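 further: 0% = DMSO wells with 35 nM protein and 100% = DMSO wells with 750 nM protein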
# LXR ag: LXR-beta agonism as hcDAF-12 counter-screen; HEK293 Gal4-LXR tk-luc reporter, luminescence, 24 h; normalized: DMSO 0%, positive control 100%; shares compounds with hcDAF12 agonist; activation, % at 6.8 µM; 3,400 tested, under 10 active;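 active means mean percent activation of the reporter above a cutoff set as the average over tested compounds plus their standard deviation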
# Target sequence (P55055 whole entry, looked up, the tested form may be a part): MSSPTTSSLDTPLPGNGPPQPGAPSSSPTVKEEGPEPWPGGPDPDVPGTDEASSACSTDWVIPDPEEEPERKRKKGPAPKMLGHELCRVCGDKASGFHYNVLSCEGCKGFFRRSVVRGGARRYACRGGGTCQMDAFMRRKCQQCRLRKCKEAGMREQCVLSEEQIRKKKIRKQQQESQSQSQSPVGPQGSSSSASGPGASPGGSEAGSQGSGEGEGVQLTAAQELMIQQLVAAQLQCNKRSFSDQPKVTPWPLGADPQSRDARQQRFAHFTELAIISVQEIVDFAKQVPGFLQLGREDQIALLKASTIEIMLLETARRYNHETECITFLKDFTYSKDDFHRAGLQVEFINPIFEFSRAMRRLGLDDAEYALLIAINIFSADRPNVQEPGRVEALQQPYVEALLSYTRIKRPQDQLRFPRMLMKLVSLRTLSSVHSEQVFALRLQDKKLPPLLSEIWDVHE
# hcDAF12 conf: hcDAF-12 agonism, confirmation assay | shares compounds with hcDAF12 agonist | HEK293 hcDAF-12 lit1-tk-luc reporter, luminescence; % of Δ7-dafachronic acid response | activation, % at 6.8 µM | 3,400 compounds, 61% hits | AID 743032;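 active means mean activation across triplicate tests above the threshold derived from the earlier primary screen, cut at about 5.5% in these data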;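 further: 0% = DMSO only wells and 100% = 3 µM Δ7-dafachronic acid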
# An asterisk follows results filed as active; · = no result shown.
SMILES,DAX1 inh-1,ssDAF12 agonist,hcDAF12 agonist,hgDAF12 agonist,DAX1 inh-2,Rev-erbA mod,LXR ag,hcDAF12 conf
Cc1ccc2c(Cl)c(C(=O)NCC3CCCO3)sc2c1 (stereo not given),2.8,-0.3,3.0,7.8,2.9,3.5,·,·
COc1ccc(-c2csc(NC(=O)c3nc(-c4ccccc4)oc3C)n2)cc1,-0.4,-0.1,-0.9,0.7,0.2,8.4,·,·
O=C(NCc1ccccc1Cl)c1ccc2ccccc2n1,-0.1,1.1*,7.7*,10.7*,0.1,0.0,0.7,9.1*
CC(C)C[C@H](NC(=O)c1ccc(Cl)cc1Cl)C(=O)N1CCC[C@H]1C(=O)NCc1ccccc1,·,-1.2,-0.4,1.9,0.2,0.8,·,·
COC(=O)c1nc(NC(=S)NC(=O)c2cccs2)sc1C,0.3,0.1,3.9,5.3,1.2,4.3,·,·
COc1ccc(N/C=C\C(=O)c2ccc3c(c2)OCO3)cc1OC,1.0,-1.0,-0.6,-0.8,0.0,-7.3,·,·
CCN(CC)C(=O)CC[C@H]1CC[C@]2(CCCN(Cc3ccc(Br)cc3)C2)O1,·,-1.5,-0.1,-1.3,-0.4,3.7,·,·
CC(C)(C)c1ccc(C2(C)NC(=O)NC2=O)cc1 (stereo not given),2.1,-0.8,8.7*,0.6,-0.4,-0.3,-0.2,2.1
c1cncc(Nc2nc(-c3cccnc3)cs2)c1,1.5,-1.1,7.2*,6.9,-0.9,-1.6,-0.1,2.2
N#C/C(=C(/O)CN1CCCC1)c1nc(-c2ccccc2)cs1,5.3*,0.8,8.8*,11.6*,2.6,6.2,0.5,4.9
O=C(C[n+]1ccc(C(=O)N/N=C/c2ccc(O)cc2)cc1)c1ccccc1,0.4,-0.7,-2.4,-1.1,-0.1,1.7,·,·
C/C(C=NNC(=O)CSc1nnc(-c2ccccc2)n1-c1ccc(C)cc1)=C\c1ccco1,·,-0.7,-1.7,-1.2,-0.1,-9.7,·,·
O=C(Nc1nc(-c2ccc(Cl)s2)cs1)c1cccs1,-0.5,-1.0,1.6,10.0,0.3,4.3,·,·
CCN(CC)CCn1c(=N)n(CC(=O)c2ccc(C)cc2)c2ccccc21,3.4,1.2*,8.2*,4.7,1.4,4.5,0.1,5.1
N#C/C(=C\Nc1ccc2cn[nH]c2c1)c1nc(-c2ccc(Cl)cc2)cs1,1.9,-0.2,7.3*,2.4,0.0,-10.7,-0.5,3.2
CN(C)c1ccc(NC(=O)CCN2C(=O)c3cccc([N+](=O)[O-])c3C2=O)cc1,1.3,-0.4,7.0*,0.2,0.3,-4.0,-0.1,1.3
Cc1cccnc1Nc1nc(-c2ccccc2)cs1,4.1,1.7*,13.7*,12.6*,3.7*,-1.3,2.1,13.5*
Cn1c(NC(=S)Nc2ccccc2)nc2ccccc21,-0.5,0.6,7.9*,10.7*,2.2,16.4,0.7,4.9
Cc1ccc(/C=N/Nc2cccc3cccnc23)c(O)c1,0.1,0.6,7.5*,6.9,1.8,-0.8,1.6,17.1*
Cc1ccc(Nc2c(-c3ccco3)nc3ccccn23)cc1,1.2,-0.3,0.4,3.3,0.6,1.9,·,·
Cc1ccc(/C=C/C(=O)c2ccccc2O)cc1,2.5,-1.4,-1.8,1.1,-0.1,-1.8,·,·
CN1CCN(C(=O)c2cc(-c3ccccc3)on2)CC1,0.1,-0.8,0.6,3.6,1.2,-2.2,·,·
COc1ccc(CCNC(=O)c2ccc3ccccc3n2)cc1,0.4,-0.1,7.2*,11.2*,-0.1,-4.0,0.0,4.5
CC1CCCCN1CCCNC(=O)c1ccc(N2CCCC2=O)cc1 (stereo not given),1.0,-1.3,8.6*,2.1,1.0,-2.6,-0.3,0.1
CSc1nnc(-c2ccccc2SC)o1,-0.1,-1.5,-1.6,-0.9,0.5,-0.3,·,·
SMILES,DAX1 inh-1,ssDAF12 agonist,hcDAF12 agonist,hgDAF12 agonist,DAX1 inh-2,Rev-erbA mod,LXR ag,hcDAF12 conf
COCCCNC(=O)CCC(=O)NNc1nc2ccccc2c2nc(C)nn12,1.1,-0.1,7.2*,1.4,0.3,-0.3,-0.1,3.3
COC(=O)[C@]12C[C@H](CC(=O)N3CCN(C(=O)C4CC4)CC3)C(=O)N(CCc3ccc(OC)c(OC)c3)C1=C[C@H](C(C)(C)C)O[C@@H]2C,·,-0.5,-0.7,-1.6,-0.3,6.2,·,·
CN(C)c1ccc(/C=N\NC(=O)c2cccc(S(=O)(=O)N(C)C)c2)cc1,·,-1.6,-0.4,3.9,-0.8,-4.0,·,·
CCN1Cc2nnn(Cc3ccccc3)c2-c2cc(N3CCCC3)ccc2S1(=O)=O,·,-1.6,-3.2,1.1,-0.3,3.0,·,·
O=C1C(=Cc2cccn2-c2ccc(O)cc2)C(=O)c2ccccc21,0.2,-0.9,1.2,-0.8,0.1,-21.1,·,·
Cn1c(NC(=O)/C=C/c2ccccc2)cc(=O)n(C)c1=O,4.8*,1.3*,10.5*,2.5,1.3,-7.9,0.5,6.3*
Clc1ccccc1-c1nc(-c2ccccc2)n[nH]1,3.6,0.7,14.7*,12.5*,2.7,0.6,0.8,6.6*
CN(/N=C/c1ccc2c(c1)OCO2)c1ccccc1,0.7,-0.5,9.1*,11.2*,2.9,2.3,1.2,3.7
COc1cccc(CN(C)C(=O)Cc2c[nH]c3ccccc23)c1OC,0.5,-0.1,-0.8,-0.7,-0.5,2.7,·,·
CCc1cc2c(nc1CC)CCCN2S(=O)(=O)c1ccccc1,·,-0.9,-2.7,-0.8,1.5,0.7,·,·
Cc1cc(NC(=O)c2ccccc2O)nc(C)n1,-0.6,-0.2,7.7*,-1.8,-0.1,2.8,0.3,5.2
Cc1ccc(/C=N/NC(=O)c2c[nH]c3ccccc23)s1,-0.3,-0.2,0.9,5.5,1.4,-5.4,·,·
O=C(Nc1ccccc1SC(=O)c1ccccc1)c1ccccc1,4.4*,1.8*,7.8*,7.3,1.0,1.5,0.4,9.9*
COCCCNc1nc2c(-c3cccc(C)c3)nnn2c2ccccc12,0.3,-0.3,6.9*,3.1,-0.7,23.6,-0.3,2.1
O=CN1CCN(C(=S)Nc2ccc(OC(F)F)cc2)CC1,0.6,-1.0,-1.8,-0.2,0.5,-6.0,·,·
O=C(Nc1ccc(Cl)cc1)Nc1ccccc1Sc1ncc([N+](=O)[O-])s1,-0.7,1.1*,7.6*,3.8,0.3,-0.9,-0.1,1.3
O=C(Nc1ccc(N2CCCCC2)cc1)c1ccc([N+](=O)[O-])o1,-0.3,0.7,7.2*,8.4,-0.4,-6.1,0.9,5.2
